Assay outcomes from PubChem BioAssay.
Rows were chosen to be rich in hits. Some 7.8% of all compounds tested hit in one or more screens of this group.
VACV Venus inh: qHTS for Stage-Specific Inhibitors of Vaccinia Orthopoxvirus: Venus Reporter Primary qHTS | 330,000 tested, 0.46% active | Potency, µM (titrated, usually from 36.5 µM), inactives show top-dose activity change, negative = inhibition, most hits filed as inhibitors | Vaccinia virus Venus reporter expression, fluorescence; calls by dose curve; tested in A549 cells; note: potency is the fitted concentration of half-maximal effect; nearly all actives have a fitted effect of over 30% in size
HCMV inh: qHTS Assay for inhibitors of the human cytomegalovirus (HCMV) | HFF cells, HCMV-luciferase reporter, 72 h; active compounds read low | activity change, negative = inhibition, % at 57.5 µM | 410,000 tested, 4.5% active | AID 1259415, 2018; in the data active = activity change below about -60%; inconclusive = no clear call, values can overlap the other calls; inactive = above about -39%
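Inhibition of viral replication was scored as loss of reporter luminescence in HFFs infected with HCMV-luciferase (MOI 1 PFU/cell) for 72 h; compounds tested at 2 doses, normalized to buffer and Salinomycin controls.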
HCV inh: qHTS Assay for Inhibitors of Hepatitis C Virus (HCV) | Huh7.5.1 HCVcc-Cre infection, luciferase reporter, 44 h | Potency, µM (highest dose often 41.8 µM), for inactives: at the highest dose activity change, negative = inhibition, actives largely listed as inhibitors | 340,000 tested, 3.4% active; active = well fitted inhibition curve with a large enough effect; inconclusive = small, poorly fitted or top-dose-only effect, or another doubt; inactive = no such curve, though single readings can be large or run the other way; note: potency is the fitted concentration of half-maximal effect
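After 44 h co-culture of compound, cells and HCVcc-Cre (~0.5 moi), substrate is added for 15 min at room temperature and luciferase measured over 15 sec. Cells were seeded at 1,000/well and pre-cultured 4 h.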
LASV entry inh: qHTS for Inhibitors of binding or entry into cells for Lassa Virus; Lassa virus pseudotype entry inhibition, cell reporter; Potency, µM (doses to about 37.9 µM), without a hit: at the top dose activity change, negative = inhibition, hits mostly inhibitors; 300,000 tested, 1.2% active; calls by dose curve; tested in HEK293 cells; note: potency is the fitted concentration of half-maximal effect; nearly all actives have a fitted effect of over 50% in size
VACV mCherry inh: qHTS for Stage-Specific Inhibitors of Vaccinia Orthopoxvirus: mCherry Reporter Primary qHTS; Vaccinia virus mCherry reporter infection, fluorescence; Potency, µM (series often up to 36.5 µM), for the others: at the highest dose activity change, negative = inhibition, most hits filed as inhibitors; 310,000 tested, 0.63% active; AID 720579, 2013; calls by dose curve; tested in A549 cells; note: potency is the fitted concentration of half-maximal effect; nearly all actives have a fitted effect of over 35% in size
MARV entry inh: qHTS for inhibitors of binding or entry into cells for Marburg Virus. 300,000 tested, 1.8% active. Potency, µM (titrated, usually from 37.8 µM), for the others: top-dose activity change, negative = inhibition, usual class: inhibitors. Marburg virus pseudotyped entry inhibition, cell reporter; calls by dose curve; tested in HEK293 cells; note: potency is the fitted concentration of half-maximal effect
Numbers without * were called inactive; i = inactive; u = inconclusive; x = not tested or not shown; ! = not confirmed by another sample; [ ] = another dose, or the depositor's remark. % is set by controls: 0 for no effect and ±100 for the full control effect.

SMILES	VACV Venus inh	HCMV inh	HCV inh	LASV entry inh	VACV mCherry inh	MARV entry inh
CCOC(=O)c1ccccc1NC(=O)CSc1ccc(-c2ccccn2)nn1	x	-29	u	x	x	x
CCCCCCCCCCOC(=O)Cn1c(COc2cccc(C)c2)[n+](C)c2ccccc21	u	-37	u	-17%[46.1 µM]	-4%	u
O=C1Nc2ccccc2-n2nnnc2C1N1CCN(c2ccc(C(F)(F)F)cc2[N+](=O)[O-])CC1 (stereo not given)	u	12	x	x	-12%	x
CC(c1ccccc1C(O)c1ccccc1)N(C)C (stereo not given)	-13%	-24	10%	0%	-12%	-30%
CC(C)(C)OC(=O)COc1cc(OCC(=O)OC(C)(C)C)c2c(=O)cc(-c3ccccc3)oc2c1	11µM*	-26	10µM*	u	u	u
Cc1ccccc1C(=O)NC(NC(=O)c1ccccc1C)c1cccc([N+](=O)[O-])c1	-7%	-36	4%	u	i	u
Cc1ccc2cccc(NC(=O)c3cccc4c(Br)cccc34)c2n1	5%	-5	x	3%[46.1 µM]	-10%	u
CCN1C/C(=C/c2ccc(N3CCOCC3)cc2)C(=O)/C(=C/c2ccc(N3CCOCC3)cc2)C1	56%	-102*	u	u	11µM*	u
COc1ccc(/C=C/C(=O)Nc2ccccc2C(=O)O)cc1OC	x	-81*	1%[8.37 µM]	1.3µM*	x	1.5µM*
CC(=O)N/C(N)=N/c1nc2cc([N+](=O)[O-])ccc2o1	-22%	-66*	1%	u	-1%	u
O=C1C=C(c2cccs2)C[C@H](c2ccccc2)[C@H]1n1nnc([N+](=O)[O-])n1	u	-80*	u	u	u	1.3µM*
C=C1C(=O)O[C@H]2C[C@H]1[C@@H](OC(C)=O)C/C(C)=C/CC/C(C)=C\CC[C@]2(C)O	10µM*	-103*	10µM*	x	10µM*	x
CC(C)c1c(C(=O)NCCN2CCOCC2)cnn1-c1nccc(-c2cccs2)n1	-13%	x	x	x	-23%	x
COc1ccc(NC(=O)C2Cc3c(-c4ccc(NC(C)=O)cc4)ccnc3O2)cc1OC (stereo not given)	3%	-36	x	x	i	x
COc1ccc(Cn2ccc3nc(C)c(C(=O)Nc4ccc(OC(F)(F)F)cc4)cc3c2=O)cc1	u	-19	x	-23%[46.1 µM]	-21%	x
COC(=O)C1=C(C)N(Cc2ccccc2)C(=NCC(C)C)NC1c1ccc(Br)cc1 (stereo not given)	x	x	x	x	x	5%[14.2 µM]
O=C(Nc1ccc(Oc2nnc(-c3ccccc3)c3ccccc23)cc1)c1ccccc1	-8%	-60*	-8%	3%	-6%	u
CC(C)C[C@@H]1CN(CCCC[C@H]2CNC(=O)C(=O)N2CCC2CCCCC2)C(=O)C(=O)N1CCC1CCCCC1	u	-15	x	x	u	x
CCOc1ccccc1NC(=O)Cn1c(=O)n(-c2ccc(C)c(C)c2)c(=O)c2c(C)c(C(=O)N(C)C)sc21	-1%	-3	x	7%[46.1 µM]	1%	x
CCCCN(CC)C(=O)Cn1cc2c(n1)-c1c(oc(C(=O)N3CCCC3)c1C)CC2	-16%	-11	x	-12%[46.1 µM]	-20%	x
CCn1c(SCC(=O)N2CCC(C)CC2)nnc1-c1ccccc1O	-10%	-4	x	14%[46.1 µM]	-9%	x
O=C(N/N=C/c1ccc2c(c1)OCO2)c1cc(-c2ccccc2)nc2ccccc12	0%	-34	6%	u	u	u
O=C(Nc1ccccc1)c1ccccc1NS(=O)(=O)c1ccc(Cl)s1	u	-64*	u	u	u	20µM*
O=C(CSC1=Nc2ccccc2C2=NC(Cc3ccccc3)C(=O)N12)Nc1cccc(Cl)c1 (stereo not given)	-22%	-72*	x	u	u	x
Cc1oc(-c2ccccc2Cl)nc1CS(=O)CC(=O)N1CCN(c2cccc(C(F)(F)F)c2)CC1 (stereo not given)	-16%	u	x	u	-21%	x
SMILES	VACV Venus inh	HCMV inh	HCV inh	LASV entry inh	VACV mCherry inh	MARV entry inh
COc1ccc(C)cc1Nc1n[n+](-c2ccccc2)c(-c2c(OC)ccc3ccccc23)s1	u	-101*	32µM*	x	14µM*	x
COc1ccc(NC(=O)C2=C(C)Nc3nc(SCc4ccccc4)nn3C2c2cc(OC)ccc2OC)cc1 (stereo not given)	-12%	-82*	x	u	-8%	x
CCOC(=O)CSc1nc2cc3c(cc2c(=O)n1Cc1ccc(C(=O)NCCc2ccc(OC)c(OC)c2)cc1)OCO3	-10%	34	x	0%[46.1 µM]	-8%	x
COc1ccc(C)cc1NC(=O)NCc1ccc2c(c1)CCN2C(=O)c1ccccc1	-25%	-92*	x	u	-10%	x
COc1ccc(CCNCc2c(OC)ccc3ccccc23)cc1OC	x	-12	11µM*	x	x	x
O=C(c1cc(-c2ccc(Cl)cc2Cl)on1)N1CCCC1	2%	-20	-5%	3.5µM*	34%	u
CCOc1ccccc1NC(=S)Nc1ncccc1C	u	-61*	6.3µM*	u	u	u
COc1ccc(S(=O)(=O)NCc2nc(N3CCCC3)c3cccc(C)c3n2)cc1OC	8%	x	x	x	-9%	x
COC(=O)c1ccc(C2NC(=S)N(c3ccccc3)C(C)=C2C(=O)Nc2ccccc2OC)cc1 (stereo not given)	x	-1	u	6.5µM*	x	u
C#CCCC[C@@H](/C=C/C(=O)OCC)NC(=O)C(F)(F)F	x	0	x	x	x	x
O=C(NCc1ccc2c(c1)OCO2)c1nc(S(=O)(=O)Cc2ccccc2)ncc1Cl	-29%	-103*	u	u	-26%	u
CN(C(=O)CSc1nncn2c1cc1occc12)c1ccccc1	0%	-98*	x	6%[46.1 µM]	-6%	x
COc1cccc(CN2CCN(Cc3ccccc3C(F)(F)F)CC2)c1	-17%	10	29%	-8%[46.1 µM]	u	u
CCc1ccccc1N1C(=O)NC(=O)/C(=C\c2cc(C)n(C)c2C)C1=O	-26%	-34	4%	-12%	10µM*	-5%
COc1cccc(-c2cc(C(=O)Nc3cccc(O)c3)no2)c1	x	85	-22%	6.5µM*	x	4.6µM*
CC1=C(C(=O)Nc2ccc(C)cc2C)C(c2cccs2)n2nc(SCc3ccccc3Cl)nc2N1 (stereo not given)	-3%	-7	x	-1%[46.1 µM]	-15%	-1%[46.1 µM]
CC(C)(C)n1cc(C(=O)c2ccc3ccccc3c2O)cn1	-3%	u	-28%	13µM*	-11%	4µM*
COc1ccc(CNc2nc(C)c([N+](=O)[O-])c(C)c2C#N)cc1	-11%	u	-4%	12%	i	-7%
CSc1ccc(C(=O)C2CCCN(C(=O)CCc3c(C)nn(C)c3C)C2)cc1 (stereo not given)	-26%	-63*	u	u	-10%	u
Cc1cccc(Nc2ncnc3ccc(Br)cc23)c1	u	-60*	-18%	-6%[46.1 µM]	-1%	u
CC[n+]1c(/C=C2\C=C(C)CC(C)(C)C2)sc2ccccc21	-10%	-19	6.3µM*	9.2µM*	i	u
CC(=O)Nc1ccc(NC(=O)c2cc(=O)c3ccccc3o2)cc1	0%	-85*!	-18%	-3%[46.1 µM]	-8%	5%[46.1 µM]
CC(C)/C=C(/C(=O)c1ccc(Cl)cc1Cl)n1cncn1	-22%	-10	-10%	x	i	x
